# ± gives the standard deviation of the averaged measurements.
# Key:
# Assay in all cases: promoter activity interaction Z-score (Lux/OD deviation from empty-vector control); higher = stronger promoter induction by the compound
# [1] = tested on: E. coli BW25113 acrABp lux reporter
# How it was run: (§1)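 At 37°C, E. coli BW25113 reporter cultures in 40 µl LB Lennox in 384-well plates were read for OD600 and luminescence every 30 min for 12 h. Windows were 0–8 h for wild type and 1–9 h for deletion strains, and wells under 10% of the median growth value were removed. The score is the Z-transformed residual of growth-normalised luminescence against a control fit.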
# [2] = tested on: E. coli BW25113 micFp lux reporter
# How it was run: as §1
# [3] = tested on: E. coli BW25113 ompFp lux reporter
# How it was run: as §1
# [4] = tested on: E. coli BW25113 robp lux reporter
# How it was run: as §1
# [5] = tested on: E. coli BW25113 soxSp lux reporter
# How it was run: as §1
# [6] = tested on: E. coli BW25113 tolCp lux reporter
# How it was run: as §1
# [7] = 20 µg/ml, genetic background: wild type
# [8] = 20 µg/ml, genetic background: ΔmarA
# [9] = 20 µg/ml, genetic background: Δrob
# [10] = 20 µg/ml, genetic background: ΔsoxS
# [11] = 39.9 µg/ml, genetic background: wild type
# [12] = 39.9 µg/ml, genetic background: ΔmarA
# [13] = 39.9 µg/ml, genetic background: Δrob
# [14] = 39.9 µg/ml, genetic background: ΔsoxS
# [15] = 79.8 µg/ml, genetic background: wild type
# [16] = 79.8 µg/ml, genetic background: ΔmarA
# [17] = 79.8 µg/ml, genetic background: Δrob
# [18] = 79.8 µg/ml, genetic background: ΔsoxS
# [19] = 159.6 µg/ml, genetic background: wild type
# [20] = 159.6 µg/ml, genetic background: ΔmarA
# [21] = 159.6 µg/ml, genetic background: Δrob
# [22] = 159.6 µg/ml, genetic background: ΔsoxS
compound,measurement,setting,value
NC[C@H](O)c1ccc(O)c(O)c1 [Noradrenalin],promoter activity interaction Z-score,[1]; [7],0.191 ± 0.043
same,promoter activity interaction Z-score,[1]; [8],0.362 ± 0.59
same,promoter activity interaction Z-score,[1]; [9],0.47 ± 0.3
same,promoter activity interaction Z-score,[1]; [10],0.122 ± 0.4
same,promoter activity interaction Z-score,[1]; [11],0.0636 ± 0.28
same,promoter activity interaction Z-score,[1]; [12],0.359 ± 0.28
same,promoter activity interaction Z-score,[1]; [13],0.344 ± 0.66
same,promoter activity interaction Z-score,[1]; [14],0.23 ± 0.37
same,promoter activity interaction Z-score,[1]; [15],0.335 ± 0.023
same,promoter activity interaction Z-score,[1]; [16],-0.978 ± 0.27
same,promoter activity interaction Z-score,[1]; [17],0.541 ± 0.3
same,promoter activity interaction Z-score,[1]; [18],0.0112 ± 0.031
same,promoter activity interaction Z-score,[1]; [19],0.208 ± 0.26
same,promoter activity interaction Z-score,[1]; [20],0.422 ± 0.39
same,promoter activity interaction Z-score,[1]; [21],0.664 ± 0.6
same,promoter activity interaction Z-score,[1]; [22],0.626 ± 0.16
same,promoter activity interaction Z-score,[2]; [7],-0.0178 ± 0.045
same,promoter activity interaction Z-score,[2]; [8],0.0504 ± 0.056
same,promoter activity interaction Z-score,[2]; [9],-0.0409 ± 0.027
same,promoter activity interaction Z-score,[2]; [10],0.0398 ± 0.17
same,promoter activity interaction Z-score,[2]; [11],-0.101 ± 0.2
same,promoter activity interaction Z-score,[2]; [12],-0.00878 ± 0.065
same,promoter activity interaction Z-score,[2]; [13],-0.0156 ± 0.16
same,promoter activity interaction Z-score,[2]; [14],-0.114 ± 0.0037
same,promoter activity interaction Z-score,[2]; [15],0.00145 ± 0.18
same,promoter activity interaction Z-score,[2]; [16],-0.0653 ± 0.027
same,promoter activity interaction Z-score,[2]; [17],-0.14 ± 0.2
same,promoter activity interaction Z-score,[2]; [18],0.0484 ± 0.0015
same,promoter activity interaction Z-score,[2]; [19],-0.129 ± 0.14
same,promoter activity interaction Z-score,[2]; [20],-0.17 ± 0.03
same,promoter activity interaction Z-score,[2]; [21],-0.105 ± 0.047
same,promoter activity interaction Z-score,[2]; [22],-0.0781 ± 0.094
same,promoter activity interaction Z-score,[3]; [7],0.507 ± 0.061
same,promoter activity interaction Z-score,[3]; [8],0.708 ± 0.42
same,promoter activity interaction Z-score,[3]; [9],0.59 ± 0.074
same,promoter activity interaction Z-score,[3]; [10],0.138 ± 0.1
same,promoter activity interaction Z-score,[3]; [11],0.854 ± 0.025
same,promoter activity interaction Z-score,[3]; [12],0.48 ± 0.12
same,promoter activity interaction Z-score,[3]; [13],0.602 ± 0.42
same,promoter activity interaction Z-score,[3]; [14],0.403 ± 0.22
same,promoter activity interaction Z-score,[3]; [15],0.895 ± 0.33
same,promoter activity interaction Z-score,[3]; [16],0.0373 ± 0.12
same,promoter activity interaction Z-score,[3]; [17],0.307 ± 0.14
same,promoter activity interaction Z-score,[3]; [18],0.13 ± 0.09
same,promoter activity interaction Z-score,[3]; [19],1.01 ± 0.25
same,promoter activity interaction Z-score,[3]; [20],0.851 ± 0.14
same,promoter activity interaction Z-score,[3]; [21],0.476 ± 1.1
same,promoter activity interaction Z-score,[3]; [22],1.13 ± 0.2
same,promoter activity interaction Z-score,[4]; [7],0.547 ± 0.64
same,promoter activity interaction Z-score,[4]; [8],0.384 ± 0.1
same,promoter activity interaction Z-score,[4]; [9],0.384 ± 0.47
same,promoter activity interaction Z-score,[4]; [10],1.12 ± 0.86
same,promoter activity interaction Z-score,[4]; [11],0.762 ± 0.056
same,promoter activity interaction Z-score,[4]; [12],1.14 ± 0.33
same,promoter activity interaction Z-score,[4]; [13],0.129 ± 0.011
same,promoter activity interaction Z-score,[4]; [14],0.395 ± 0.56
same,promoter activity interaction Z-score,[4]; [15],0.33 ± 0.14
same,promoter activity interaction Z-score,[4]; [16],-0.159 ± 0.14
same,promoter activity interaction Z-score,[4]; [17],-0.0403 ± 0.17
same,promoter activity interaction Z-score,[4]; [18],0.042 ± 0.74
same,promoter activity interaction Z-score,[4]; [19],0.223 ± 0.48
same,promoter activity interaction Z-score,[4]; [20],-0.276 ± 0.24
same,promoter activity interaction Z-score,[4]; [21],-0.36 ± 0.58
same,promoter activity interaction Z-score,[4]; [22],-0.182 ± 0.36
same,promoter activity interaction Z-score,[5]; [7],-0.0849 ± 0.038
same,promoter activity interaction Z-score,[5]; [8],-0.0801 ± 0.073
same,promoter activity interaction Z-score,[5]; [9],-0.113 ± 0.058
same,promoter activity interaction Z-score,[5]; [10],0.0191 ± 0.33
same,promoter activity interaction Z-score,[5]; [11],0.0167 ± 0.12
same,promoter activity interaction Z-score,[5]; [12],-0.0796 ± 0.033
same,promoter activity interaction Z-score,[5]; [13],-0.0193 ± 0.2
same,promoter activity interaction Z-score,[5]; [14],0.0258 ± 0.27
same,promoter activity interaction Z-score,[5]; [15],-0.0633 ± 0.035
same,promoter activity interaction Z-score,[5]; [16],-0.258 ± 0.028
same,promoter activity interaction Z-score,[5]; [17],-0.159 ± 0.19
same,promoter activity interaction Z-score,[5]; [18],-0.00763 ± 0.11
same,promoter activity interaction Z-score,[5]; [19],-0.154 ± 0.0074
same,promoter activity interaction Z-score,[5]; [20],-0.357 ± 0.097
same,promoter activity interaction Z-score,[5]; [21],-0.388 ± 0.16
same,promoter activity interaction Z-score,[5]; [22],-0.0342 ± 0.11
same,promoter activity interaction Z-score,[6]; [7],0.0786 ± 0.23
same,promoter activity interaction Z-score,[6]; [8],0.206 ± 1.2
same,promoter activity interaction Z-score,[6]; [9],-0.339 ± 0.25
same,promoter activity interaction Z-score,[6]; [10],-0.485 ± 0.31
same,promoter activity interaction Z-score,[6]; [11],-0.478 ± 0.28
same,promoter activity interaction Z-score,[6]; [12],0.198 ± 0.13
same,promoter activity interaction Z-score,[6]; [13],-0.000984 ± 1.4
same,promoter activity interaction Z-score,[6]; [14],-0.431 ± 0.54
same,promoter activity interaction Z-score,[6]; [15],0.0142 ± 0.56
same,promoter activity interaction Z-score,[6]; [16],-0.267 ± 0.49
same,promoter activity interaction Z-score,[6]; [17],0.254 ± 0.35
same,promoter activity interaction Z-score,[6]; [18],-0.273 ± 0.31
same,promoter activity interaction Z-score,[6]; [19],-0.957 ± 1.4
same,promoter activity interaction Z-score,[6]; [20],-0.659 ± 0.07
same,promoter activity interaction Z-score,[6]; [21],-0.565 ± 0.4
same,promoter activity interaction Z-score,[6]; [22],-0.633 ± 0.011

# — the supplement of paper PMC12282887
